The whole screen tested about 2,300 compounds, of which about 1,000 (43%) were called active. So high a share suggests a set chosen from earlier hits. The list shows a part of the results. Measured potencies and affinities stand elsewhere. A number with no mark means an inactive call. How the calls were made is not given here.
Experiment: modified counter assay using GFP fluorescence, PhoP regulon inhibitor project, dose response (AID 1985)
Settings: S. Typhi, 4 h; series mostly up to 150 µM; inhibition: at the top concentration

Row | Structure (SMILES) | inhibition
1 | O=C(O)c1[nH]c2ccc(Br)cc2c1CCN1C(=O)c2cccc([N+](=O)[O-])c2C1=O | 28.4%
2 | Cc1ccc(CCNC(=O)c2cc(S(=O)(=O)N3CCCCC3)c[nH]2)cc1 | -3.72%
3 | Cn1cnnc1SCC(=O)Nc1ccc2nc(SCc3ccccc3)sc2c1 | 18.3%
4 | CCOC(=O)c1ccc(NC(=O)CSc2nc(N3CCOCC3)nc(N3CCOCC3)n2)cc1 | -12.2%
5 | CN1CCN(c2ccc(NC(=O)CSc3ccccc3)cc2F)CC1 | -5.04%
6 | CCOc1ccccc1NC(=O)CSc1nc(N)c(C#N)cc1C#N | -8.74%
7 | O=C(Nc1ccc2c(c1)OCCO2)C1CCCN1C(=O)Nc1ccc(F)cc1 (configuration not stated) | -20.6%
8 | C/C=C/c1ccc(OCc2cc(=O)n3cc(C)ccc3n2)c(OC)c1 | 4.23%
9 | CCN(CCCNC(=O)c1cn(CC)c2ccc(S(=O)(=O)N(C)C)cc2c1=O)c1cccc(C)c1 | -6.32%
10 | Cc1ccc(CCN2C(=O)CCC2(C)C(=O)NC2CCCC2)cc1 (configuration not stated) | -30.8%
11 | O=C(NCc1ccccc1)N[C@@H](Cc1c[nH]c2ccccc12)C(=O)O | -11.1%
12 | Cc1c(-n2cc(C(=O)c3ccccc3O)cc(C#N)c2=O)c(=O)n(-c2ccccc2)n1C | -2.88%
13 | Cc1c(NC(=O)OCc2ccccc2)c(=O)n(-c2ccccc2)n1C | 11.8%
14 | Cc1ccc(NC(=O)c2sccc2C)cc1[N+](=O)[O-] | 18.1%
15 | COc1ccc(NC(=O)CC2Sc3ncnn3C2=O)cc1 (configuration not stated) | 34.3%
16 | N=c1sc2c(n1Cc1ccccc1)CCCC2 | 32%
17 | Cc1cc(NC(=O)/C=C/C(=O)N(c2ccccc2C)C(C(=O)NC2CCCC2)c2ccc(F)cc2)no1 (configuration not stated) | -12.8%
18 | C[C@@H](NC(=O)[C@@H]1Cc2ccccc2CN1)C(=O)NCC1CCCO1 (some centres not stated) | -20.9%
19 | COc1c(C(=O)N2CCCC2)ccc2ccccc12 | -21.1%
20 | CC1CCN(C(=O)COc2ccc(Nc3ccccc3)cc2)CC1 | -4.41%
21 | COc1ccccc1Nc1cc(C(=O)NCc2cccnc2)c2ccccc2n1 | -14.3%
22 | CCOc1ccc(NC(=S)Nc2cc(C)[nH]n2)cc1 | -18.7%

Row | Structure (SMILES) | inhibition
23 | COc1ccc(Nc2c3c(nc4ccc(C)cc24)CCC3)cc1 | -11.8%
24 | CC(C)(C)Nc1c2ccccc2nc2ccccc12 | -15%
25 | CCOC(=O)c1ccc(NC(=O)C2CCC(CNc3c(N4CCOCC4)c(=O)c3=O)CC2)cc1 (configuration not stated) | 12.1%
26 | CCCCNC(=O)CCC(=O)Nc1ccc2nc(N3CCC(C)CC3)cc(C)c2c1 | 32.3%
27 | COc1ccc(N=CC2=C(Nc3ccc(OC)cc3)c3c(C)nn(-c4ccccn4)c3CC2)cc1 | 3.36%
28 | CCO[C@H]1OC(C(=O)O)=C[C@@H](c2ccccc2)[C@@H]1CCCO | -17.4%
29 | Clc1ccc2c(c1)C(N1CCNCC1)Cc1ccccc1S2 (configuration not stated) | 31%
30 | O=C(NCc1ccco1)C1CCN(C(=O)c2cc3sccc3n2Cc2ccc(Cl)cc2)CC1 | -20.7%
31 | Cc1ccc2nc(/C(C#N)=C\c3ccc(N4CCCCC4)c([N+](=O)[O-])c3)[nH]c2c1 | 37.4% [at 75 µM]
32 | C#CCOCCOCCOCCNc1nc(N2CCN(C(=O)CCCCCCCCCCNC(=O)[C@H](CCCCN)n3cc(CCO)nn3)CC2)nc(N2CCN(C(=O)CCCCCCCCCCNC(=O)[C@H](CCCCN)n3cc(CCO)nn3)CC2)n1 | -15.8%
33 | CCOC(=O)c1cc(-c2ccncc2)nc2c1c(C)nn2-c1ccccn1 | 16.8%
34 | CN(C)/C=N/c1ncc(C(=O)c2ccc(Cl)cc2)s1 | -14.3%
35 | Nc1nn2cc(-c3ccccc3)nc2c2ccccc12 | -4.55%
36 | Nc1ccc(N=Nc2ccccc2)c(N)n1 | 6.79%
37 | Nc1nc2ccccc2cc1-c1cccs1 | 14.8%
38 | Cc1ccc(C)c(Nc2cc(C)nc3ccccc23)c1 | 19.5%
39 | Cc1cc(-c2nc3ccccc3o2)c2ccccc2n1 | 9.15%
40 | CCCN(C(=O)CSc1nc2ccccc2n1CC)C1CCS(=O)(=O)C1 (configuration not stated) | 7.08%
41 | CCOc1ccc(-c2ccc(SCC(=O)N3CCOCC3)nn2)cc1 | -13.1%
42 | CCCCc1cc(=O)oc2cc(C)cc(OCC(=O)NCC3CCC(C(=O)O)CC3)c12 (configuration not stated) | -5.3%
43 | Clc1ccc2c(c1)c1cc(Cl)ccc1n2CN1CCOCC1 | 23.1%
44 | CC(C)C(NC(=O)c1ccc(Cl)cc1)C(=O)NCC1CCCO1 (configuration not stated) | -10.1%

Row | Structure (SMILES) | inhibition
45 | Cc1ccc(N(CC(=O)Nc2c(C)n(C)n(-c3ccccc3)c2=O)S(C)(=O)=O)cc1C | -10.6%
46 | OCC[C@H]1C[C@H](O)[C@@H](O)[C@@]2(Cc3ccccc3CO2)O1 | 18.1%
47 | O=C(NC1(C(F)(F)F)C(=O)Nc2c1c(=O)[nH]c(=O)n2-c1ccccc1)c1ccncc1 (configuration not stated) | 12.6%
48 | Cc1ccn2cc(-c3ccc4c(c3)NC(=O)CO4)nc2c1 | -12.7%
49 | Cc1csc2ncc(C(=O)Nc3ccon3)c(=O)n12 | -6.76%
50 | CCOc1ccccc1NC(=O)NS(=O)(=O)c1ccc(C)cc1 | 8.52%
51 | Cc1cccc(NC(=O)C2CCCN2S(=O)(=O)c2ccc3c(c2)n(C)c(=O)c(=O)n3C)c1 (configuration not stated) | 9.71%
52 | Cc1cc(C)c(S(=O)(=O)Nc2cccnc2)c(C)c1 | -5.79%
53 | CC(=O)Nc1ccc(S(=O)(=O)Nc2nc3ccccc3nc2Nc2cccc(S(N)(=O)=O)c2)cc1 | 10.4%
54 | Cc1cccc(NCN2C(=O)c3ccccc3C2=O)c1 | -4.13%
55 | Cc1ccc(NNS(=O)(=O)c2ccc(C)cc2)cc1 | -6.56%
56 | CC(C)NC(=O)Nc1ccc(Br)cc1Cl | -8.92%
57 | CC1CC(C)CN(C(=O)c2ccc(NC(=O)c3ccc(=O)[nH]c3)cc2)C1 (configuration not stated) | 6.58%
58 | COCCNC(=O)CN(C(=O)CCC(=O)Nc1ccccn1)c1ccc(F)c(Cl)c1 | 10.1%
59 | O=C(NCCOc1ccccc1)c1ncn[nH]1 | 16.9%
60 | O=C(OCCCN1C(=O)c2ccccc2C1=O)c1ccco1 | -4.23%
61 | CC(C)CCNC(=O)c1cc2c(s1)-c1ccccc1S(=O)(=O)C2 | 3.1%
62 | CN1CCc2c(sc3c2C(=O)NC(c2ccc4c(c2)OCO4)N3)C1 (configuration not stated) | -33.9%
63 | NS(=O)(=O)c1ccc(CNc2ccc3ccccc3n2)cc1 | 15%
64 | CCOC(=O)C1CCN(C(=O)CCc2nc3ccccc3[nH]2)CC1 | 22.6%
65 | O=C(CSc1ccccc1)N1CCC(N2CCC(C(=O)N3CCCC3)CC2)CC1 | -2.03%
66 | Cc1c(CC(=O)N2CCC(C(N)=O)CC2)c(=O)oc2cc3c(cc12)CCC1(CCCCC1)O3 | -10.6%

Row | Structure (SMILES) | inhibition
67 | C#CCOCCOCCOCCNc1nc(N2CCN(C(=O)CCCCCCCCCCNC(=O)Cn3cc(CCCCCN)nn3)CC2)nc(N2CCN(C(=O)CCCCCCCCCCNC(=O)[C@@H]([C@H](C)O)n3cc(C)nn3)CC2)n1 | -35.2%
68 | Cc1nc2ccccn2c1/C(O)=C1\C(=O)C(=O)N(CCN2CCOCC2)C1c1cccnc1 (configuration not stated) | -35%
69 | CCOC(=O)c1ccc(N2Cc3ccccc3C2=NC(=O)c2cccc([N+](=O)[O-])c2)cc1 | -10.3%
70 | COc1cccc(/C=C/C(=O)c2cccc([N+](=O)[O-])c2)c1OC | 10.9%
71 | CC(C(=O)c1ccc2ccccc2c1)N1CCCCC1 (configuration not stated) | -3.94%
72 | O=C(Nc1nnc(-c2cccs2)o1)c1cccc(C(F)(F)F)c1 | 38.8%
73 | CCC(=O)Nc1nnc(-c2ccco2)o1 | -4.91%
74 | COc1ccccc1C(=O)Nc1nnc(-c2ccc(Cl)cc2)o1 | 38.2%
75 | O=C(Nc1nnc(-c2cccs2)o1)c1cccc(F)c1 | -40.7%
76 | C=CCn1c(O)c(N=NC(=O)c2cccnc2)c2cc(Br)ccc21 | -23%
77 | O=C(N/N=C/c1cccc(OCc2ccccc2)c1)c1cccs1 | 33.8%
78 | NC1=NC(c2cccc(O)c2)n2c(nc3ccccc32)N1 (configuration not stated) | -20.6%
79 | CCOC(=O)c1ccccc1-n1c(C)cc(C2N=C(N)Nc3nc4ccccc4n32)c1C (configuration not stated) | 20.7%
80 | Cc1cc(C)c(S(=O)(=O)Nc2ccccc2C(=O)OCC(=O)NCc2ccccc2)c(C)c1 | 20%
81 | NC(=O)c1ccsc1NC(=O)c1ccc2c(c1)CCCC2 | -18.3%
82 | COc1ccc(N2CCN(c3cc(C)c4ccc(O)cc4n3)CC2)cc1 | 6.15%
83 | CCOC(=O)C(CC)Sc1ccc2nnc(-c3cccnc3)n2n1 (configuration not stated) | 8.03%
84 | COc1ccc(OC)c(C2=NO[C@@H]3C(=O)N(c4cc(Cl)ccc4OC)C(=O)[C@H]23)c1 | 17%
85 | Fc1cccc(NC(=S)NCc2ccc(Cl)cc2)c1 | -3.23%
86 | O=[N+]([O-])c1cccnc1S(=O)(=O)c1ccccc1 | 5.89%
87 | CCCCCNc1nc(N2CCCC2)c2c(c1C#N)CCN(C)C2 | 19%
88 | O=C(NCCO)C(=O)c1c(-c2ccc(Cl)cc2)cc2ccccn12 | -11.6%

Row | Structure (SMILES) | inhibition
89 | COCCn1c(SCC(=O)Nc2nnc(C)s2)nnc1-c1c[nH]c2ccccc12 | -7.27%
90 | CCCCNC(=O)NS(=O)(=O)c1ccc(C(=O)OC)o1 | -19%
91 | Nn1cnnc1SCC(=O)Nc1ccc(C2CCCCC2)cc1 | 8.77%
92 | Cc1ccc(NC(=O)c2cc(NC(=O)CCCC(=O)O)ccc2Cl)cc1Cl | -2.02%
93 | Cc1cccc(NC(=O)CSc2nc3c([nH]c4ccccc43)c(=O)n2C)c1 | 11.8%
94 | CCC(Sc1nc2ccncc2[nH]1)C(=O)Nc1ccc(C)c(Cl)c1 (configuration not stated) | 12.9%
95 | O=C(COc1ccc(Cl)cc1)Nc1cccc(-c2ccc3nncn3n2)c1 | 17.3%
96 | O=C(Cc1ccccc1)NCC(=O)Nc1cccc(Cl)c1 | -7.98%
97 | CCCCC(=O)Nc1ccc(F)c(Cl)c1 | 9.09%
98 | Cc1cnc(C(=O)OCC(=O)Nc2cccc(Cl)c2)cn1 | 1.01%
99 | CCS(=O)(=O)N1CCN(C2CCC(c3ccccc3)CC2)CC1 (configuration not stated) | 17.6%
100 | C[N+]12CN3CN(CN(C3)C1)C2 | -32.6%
101 | CCOC(=O)c1ccc(NC(=O)CSC(=S)N2CCOCC2)cc1 | 5.39%
102 | CC1CCN(CCC(=O)Nc2ccc(Cl)cc2)CC1 | 21.7%
103 | COCc1[nH]nc2c1C(c1c(F)cccc1Cl)C(C#N)=C(N)O2 (configuration not stated) | -5.17%
104 | CCOC(=O)c1cnn2c1[nH]c(=O)c1ccccc12 | 29.2%
105 | O=C(CCC(=O)Nc1nnc(C2CCCCC2)s1)NCC1CCCO1 (configuration not stated) | 14.5%
106 | CCCC1C(c2ccc(OC)cc2)C(C#N)(C#N)C2(C#N)CC1(N)NC2=O (configuration not stated) | -9.05%
107 | COc1ccc(C2CC(=O)N3CN(Cc4ccco4)CSC3=C2C#N)cc1 (configuration not stated) | 5.1%

From PubChem BioAssay AID1985 (Southern Research Specialized Biocontainment Screening …, 2009)
